Records with an inconclusive call do not appear. Where a call stands in place of a potency, no number is given. Active and inactive are the calls of the source. The call rests on the fitted dose curve.
Assay: qHTS assay for small molecule agonists of the p53 signaling pathway (AID 651631); further: nearly all actives have a fitted effect of over 15% in size
Conditions: HCT-116 p53RE-bla reporter, beta-lactamase FRET ratio, 16 h; series mostly up to 73.3 µM
Excerpt: U.S. Tox21 Program National Center for Advancing Translational Sciences [NCATS] NIH Chemical Genomics Center [NCGC] U.S. Environmental Protection Agency [EPA] National Institutes of Environmental Health Sciences [NIEHS] National Toxicology Program [NTP] U.S. Food and Drug Administration [FDA] Tox21 Assay Overview: p53, a tumor suppressor protein, is activated following cellular insult, including DNA damage and other cellular stresses. The activation of p53 regulates cell fate by inducing DNA repair, cell cycle arrest, apoptosis, or cellular senescence. The activation of p53, therefore, is a good indicator of DNA damage and other cellular stresses. The CellSensor p53RE-bla HCT-116 cell line (Invitrogen) contains a stably integrated beta-lactamase reporter gene under control of the p53 response elements. The activation of the reporter gene under culture conditions can be detected by fluorescence intensity. This cell line was used to screen the Tox21 compound library in a 1536-well plate format and to identify agonists that activate the p53 signaling pathway.
Tox21 Assay Protocol Summary: The p53RE-bla cells were dispensed at 4,000 cells/5 ul/well in 1536-well black wall/clear bottom plates using a Multidrop dispenser. After the assay plates were incubated at a 37 C/5% CO2 incubator for 5 hours, 23 nL of compounds dissolved in DMSO, positive controls or DMSO only was transferred to the assay plate by a pin tool. The plates were incubated at 37 C for 16 hours. After 1 uL of LiveBLAzerTM B/G FRET substrate was added using a Flying Reagent Dispenser, the plates were incubated at room temperature for 2 hours, and fluorescence intensity was measured by an Envision plate reader.

| Structure (SMILES) | Potency |
| --- | --- |
| CN(C)[C@@H]1C(=O)C(C(=O)NCN2CCCC2)=C(O)[C@@]2(O)C(=O)C3=C(O)c4c(O)cccc4[C@@](C)(O)C3C[C@@H]12 (stereo not given in full) | inactive |
| CN(C)CCN(C)CCN(C)C | inactive |
| c1ccc(Cc2ccccc2)cc1 | inactive |
| NC(=O)N[C@@H](CCC(=O)O)C(=O)O | inactive |
| CN(C)C(=O)Oc1cccc([N+](C)(C)C)c1 | inactive |
| CC1(C)[C@@H]2CC[C@@]1(C)[C@H](O)C2 | inactive |
| CC(C)=CCC/C(C)=C/C#N | inactive |
| CC(C)C[C@@H](N)C(=O)O | inactive |
| CCOC(=O)c1ccccc1 | inactive |
| O=C(O)CNC(=O)c1ccc(CO)o1 | inactive |
| CN(C)C(=O)Oc1ccc[n+](C)c1 | inactive |
| CC(C)(C)OC(=O)c1cccc(N)c1 | inactive |
| NC(=O)Cc1cccc2ccccc12 | inactive |
| CCCCCCCCCCCCCCC(=O)O | inactive |
| CC1OC1C1CCC2(C)OC2C1 (stereo not given) | inactive |
| CCCC(C)C(=O)OCC (stereo not given) | inactive |
| CCCCCCCC1CCCC1=O (stereo not given) | inactive |
| CC12CCC(C(=O)C1=O)C2(C)C (stereo not given) | inactive |
| CCCCCCCCCCCCSC | inactive |
| CC(C)(C)C(=O)Oc1ccc(S(=O)(=O)Nc2ccccc2C(=O)NCC(=O)O)cc1 | inactive |

| Structure (SMILES) | Potency |
| --- | --- |
| CC(C)C1CCC(O)CC1 (stereo not given) | inactive |
| NC(=O)N1c2ccccc2CC(=O)c2ccccc21 | inactive |
| CC(=O)Nc1ccc(OCC(O)CNC(C)C)cc1 (stereo not given) | inactive |
| CCCCCC(C)N (stereo not given) | inactive |
| CCCCS(=O)(=O)N[C@@H](Cc1ccc(OCCCCC2CCNCC2)cc1)C(=O)O | inactive |
| CCCCOCCOC(=O)COc1cc(Cl)c(Cl)cc1Cl | inactive |
| C=CN1CCCCCC1=O | inactive |
| CC(C)CC(C)(N)C#N (stereo not given) | inactive |
| O=C(c1ccccc1)C1(O)CCCCC1 | inactive |
| C=COCC1CCC(COC=C)CC1 (stereo not given) | inactive |
| CCOC(=O)COc1cc(-n2ncc(C(F)(F)F)c(C)c2=O)c(F)cc1Cl | inactive |
| O=C(CO)[C@@H](O)[C@H](O)[C@H](O)CO | inactive |
| Nc1ccncc1N | inactive |
| COC(=O)Nc1ccc(Cl)c(Cl)c1 | inactive |
| Cc1ccc(C(=O)c2ccccc2)cc1 | inactive |
| O=C(CO)[C@@H](O)[C@H](O)[C@@H](O)CO | inactive |
| CCOC(=O)c1cnc2c(cnn2CC)c1NN=C(C)C | inactive |
| CCCCCC(=O)OCCc1ccccc1 | inactive |
| Clc1cc(Cl)c(Cl)nc1Cl | inactive |
| CO[Si](C)(OC)c1ccccc1 | inactive |

From PubChem BioAssay (Tox21)
